Measurements taken from PubChem BioAssay (Tox21).
Results filed as inconclusive are left out. Active and inactive are the calls of the source. Unless noted, the call rests on the fitted dose curve; in most records, active means well fitted curve in the direction sought with a large enough effect in the repeat runs; inconclusive means weak or mixed curves; inactive means no such curve, though single readings can be large; an effect the other way counts as inactive or inconclusive.

Assays:
[1] = qHTS assay to identify small molecule agonists of the sonic hedgehog signaling (Shh) pathway (AID 1259368; calls by dose curve;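 further: NIH/3T3-derived 3T3Gli1-Luc cells carrying a stable Gli1-driven firefly luciferase reporter; series mostly up to about 92 µM; nearly all actives have a fitted effect of over 15% in size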)
Procedure, shortened: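 Steps: seed 3T3 Gli1-Luc cells, incubate 4 hr at 37 C, pin-transfer compounds in DMSO alongside a positive control, incubate 24 hr, add luciferase detection reagent, wait 30 min at room temperature, read luminescence.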

[2] = qHTS assay to identify small molecule antagonists of the sonic hedgehog signaling (Shh) pathway (AID 1259369; calls by dose curve; further: nearly all actives have a fitted effect of over 45% in size)
Procedure, shortened: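 Inhibition of Shh signalling is measured as reduced Gli1-response-element firefly luciferase output in an NIH/3T3-derived stable reporter clone stimulated with conditioned medium for 24hr.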

[3] = qHTS assay to identify small molecule agonists of the androgen receptor (AR) signaling pathway in the presence of an antagonist - cell viability counter screen (AID 1259379); further: nearly all actives have a fitted effect of over 25% in size; further: potency means the concentration at half of the fitted maximal effect;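 on activity change, negative = cytotoxicity: MDA-kb2 human breast cancer cells carrying an MMTV luciferase reporter; series mostly up to about 92 µM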
Procedure, shortened: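 Fluorescence from CellTiter-Fluor, added after 15 hr and read 1 hr later, gave cell viability. Cells were MDA-kb2 exposed to compounds (15 concentrations) in the presence of 3.0uM nilutamide at 37C, 0% CO2.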

[4] = qHTS assay to identify small molecule agonists of the estrogen receptor beta (ER-beta) signaling pathway - cell viability counter screen (AID 1259380); further: nearly all actives have a fitted effect of over 30% in size
Procedure, shortened: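 Same-well viability counter screen. Cells: ER-beta-UAS-bla HEK293T, plated 6 hr before compound, in 2% charcoal-stripped FBS. Compound exposure 16 hr, 37C; viability by CellTiter-Glo luminescence after 30 min at room temperature.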

[5] = biological target: Estrogen receptor (Homo sapiens) (UniProt P03372); test: qHTS assay to identify small molecule agonists of the estrogen receptor alpha (ER-alpha) signaling pathway in the presence of an antagonist (AID 1259383; calls by dose curve; further: top concentration of the series differs between compounds; nearly all actives have a fitted effect of over 15% in size)
Estrogen receptor (Homo sapiens), sequence (P03372 whole entry, looked up): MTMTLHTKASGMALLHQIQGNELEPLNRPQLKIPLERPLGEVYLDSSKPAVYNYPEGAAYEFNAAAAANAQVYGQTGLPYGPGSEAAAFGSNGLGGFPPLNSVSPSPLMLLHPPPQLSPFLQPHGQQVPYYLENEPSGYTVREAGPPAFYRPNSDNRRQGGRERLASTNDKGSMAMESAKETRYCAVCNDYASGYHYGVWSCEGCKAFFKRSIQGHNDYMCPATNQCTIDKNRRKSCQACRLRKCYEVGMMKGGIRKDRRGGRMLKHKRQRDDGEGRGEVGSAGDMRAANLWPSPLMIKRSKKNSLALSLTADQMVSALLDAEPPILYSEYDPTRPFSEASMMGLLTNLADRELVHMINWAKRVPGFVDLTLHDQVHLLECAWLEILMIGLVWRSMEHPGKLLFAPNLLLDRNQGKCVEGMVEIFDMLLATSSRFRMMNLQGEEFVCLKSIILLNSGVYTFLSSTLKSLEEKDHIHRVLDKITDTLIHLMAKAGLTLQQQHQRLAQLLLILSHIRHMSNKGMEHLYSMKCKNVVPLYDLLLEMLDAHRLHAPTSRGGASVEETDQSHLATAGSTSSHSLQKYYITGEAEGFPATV
Procedure, shortened: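 Cells are hormone-deprived for 5 days (charcoal-stripped FBS, no phenol red), plated for 24hr, spiked with 10.0nM ICI-182,780, then dosed at 15 concentrations. After 22hr at 37C, ONE-Glo luminescence reports ERE-luciferase activity.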

[6] = qHTS assay to identify small molecule agonists or antagonists of the thyroid stimulating hormone receptor (TSHR) signaling pathway - wild type cell line counter screen (AID 1259384; calls by dose curve)
Procedure, shortened: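 Counter screen in untransfected Hek293: compounds (15-point titration, triplicate) plus phosphodiesterase inhibitor Ro20-1724 added after 18 h plating; 30 min RT. Intracellular cAMP via competitive d2/cryptate immunoassay, 1 h incubation.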

[7] = biological target: Thyrotropin receptor (Homo sapiens) (UniProt P16473); test: qHTS assay to identify small molecule antagonists of the thyroid stimulating hormone receptor (TSHR) signaling pathway (AID 1259385; calls by dose curve; further: nearly all actives have a fitted effect of over 20% in size)
Thyrotropin receptor (Homo sapiens), sequence (P16473 whole entry, looked up): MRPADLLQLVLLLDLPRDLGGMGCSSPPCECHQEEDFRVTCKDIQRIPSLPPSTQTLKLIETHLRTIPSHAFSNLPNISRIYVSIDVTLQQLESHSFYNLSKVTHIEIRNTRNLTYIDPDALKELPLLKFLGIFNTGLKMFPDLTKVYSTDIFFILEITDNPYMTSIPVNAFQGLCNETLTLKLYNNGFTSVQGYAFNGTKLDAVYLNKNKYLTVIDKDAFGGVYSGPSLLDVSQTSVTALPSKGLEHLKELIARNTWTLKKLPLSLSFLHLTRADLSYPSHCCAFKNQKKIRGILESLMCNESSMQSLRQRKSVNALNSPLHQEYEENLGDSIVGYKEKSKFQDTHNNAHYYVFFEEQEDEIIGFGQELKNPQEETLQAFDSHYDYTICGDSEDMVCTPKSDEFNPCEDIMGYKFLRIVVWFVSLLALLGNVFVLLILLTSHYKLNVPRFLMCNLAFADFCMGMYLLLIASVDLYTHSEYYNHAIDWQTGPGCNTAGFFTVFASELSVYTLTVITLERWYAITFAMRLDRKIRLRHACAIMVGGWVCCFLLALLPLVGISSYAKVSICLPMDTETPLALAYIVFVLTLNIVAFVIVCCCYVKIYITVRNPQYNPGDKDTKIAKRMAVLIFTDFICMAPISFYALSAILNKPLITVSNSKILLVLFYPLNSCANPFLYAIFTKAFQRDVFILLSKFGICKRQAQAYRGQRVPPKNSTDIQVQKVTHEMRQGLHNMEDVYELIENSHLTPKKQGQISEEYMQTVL
Procedure, shortened: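 Antagonist mode: compound-treated TSHR-expressing HEK293 cells were stimulated with 1.5 ng/mL TSH (final) in presence of Ro20-1724 for 30 min at RT. HTRF cAMP detection after 1 h; each compound tested at 15 concentrations, triplicate.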

[8] = qHTS assay to identify small molecule agonists of the estrogen receptor alpha (ER-alpha) signaling pathway in the presence of an antagonist - cell viability counter screen (AID 1259386);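 further: cells exposed to compounds for 22 h at 37 °C before the viability read; nearly all actives have a fitted effect of over 30% in size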; further: potency means the concentration at half of the fitted maximal effect; on activity change, negative = cytotoxicity: series mostly up to about 92 µM
Procedure, shortened: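 Cells are starved of estrogens for 5 days in charcoal-stripped serum, seeded for 24hr and co-treated with ICI-182,780 (10.0nM final) and test compounds. After 22hr at 37C, viability is read as CellTiter-Fluor fluorescence.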

[9] = qHTS assay to identify small molecule antagonists of the progesterone receptor (PR) signaling pathway - cell viability counter screen (AID 1346798); further: series mostly up to about 92 µM; nearly all actives have a fitted effect of over 50% in size
Procedure, shortened: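 Luminescence readout (CellTiter-Glo, 30 min, RT) of viability in PR-UAS-bla HEK293T cells exposed to compound and R5020 agonist for 16 hr at 37C, 5% CO2; run in the same wells as the beta-lactamase reporter read.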

[10] = qHTS assay to identify small molecule agonists of the progesterone receptor (PR) signaling pathway - cell viability counter screen (AID 1346799; calls by dose curve; further: nearly all actives have a fitted effect of over 45% in size)
Procedure, shortened: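 HEK293T PR-UAS-bla, 3,000 cells/well, 2% charcoal-stripped FBS; 6 h settle, compound 16 h at 37C/5% CO2; LiveBLAzer 2 h RT, then CellTiter-Glo 30 min RT, luminescence read.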

[11] = qHTS assay to identify small molecule antagonists of the TGF-beta/Smad signaling pathway - cell viability counter screen (AID 1346824); further: nearly all actives have a fitted effect of over 50% in size
Procedure, shortened: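 Cytotoxicity counter-screen run in the same wells as the beta-lactamase Smad reporter read: CellTiter-Glo luminescence after 30 min at room temperature. HEK 293T SBE-bla cells had 5 hr compound exposure at 37 C with TGF-beta1 (0.25 ng/mL stock).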

[12] = qHTS assay to identify small molecule agonists of the TGF-beta/Smad signaling pathway - cell viability counter screen (AID 1346829); further: top concentration of the series differs between compounds; nearly all actives have a fitted effect of over 45% in size
Procedure, shortened: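 Same-well cytotoxicity: CellTiter-Glo added after the 2 hr room-temperature beta-lactamase substrate step, luminescence measured 30 min later; cells had 5 hr of compound at 37 C.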

[13] = qHTS assay to identify small molecule agonists of the TGF-beta/Smad signaling pathway (AID 1346859; active means well fitted activation curve with a large enough effect in the signal ratio in the repeat runs, not every such curve was filed as active; the % refers to the signal ratio; further: series mostly up to about 77 µM)
Procedure, shortened: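 Read-out: fluorescence at 460 and 530 nm (405 nm excitation) after a 2 hr room-temperature incubation with beta-lactamase FRET substrate. SBE-bla HEK 293T cells had been treated with test compounds for 5 hr at 37 C.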

[14] = biological target: Thyrotropin-releasing hormone receptor (Homo sapiens) (UniProt P34981); test: qHTS assay to identify small molecule antagonists of the thyrotropin-releasing hormone receptor (TRHR) signaling pathway (AID 1346877; active means well fitted inhibition curve with a large enough effect in the repeat runs, not every such curve was filed as active; further: series mostly up to about 51 µM)
Thyrotropin-releasing hormone receptor (Homo sapiens), sequence (P34981 whole entry, looked up): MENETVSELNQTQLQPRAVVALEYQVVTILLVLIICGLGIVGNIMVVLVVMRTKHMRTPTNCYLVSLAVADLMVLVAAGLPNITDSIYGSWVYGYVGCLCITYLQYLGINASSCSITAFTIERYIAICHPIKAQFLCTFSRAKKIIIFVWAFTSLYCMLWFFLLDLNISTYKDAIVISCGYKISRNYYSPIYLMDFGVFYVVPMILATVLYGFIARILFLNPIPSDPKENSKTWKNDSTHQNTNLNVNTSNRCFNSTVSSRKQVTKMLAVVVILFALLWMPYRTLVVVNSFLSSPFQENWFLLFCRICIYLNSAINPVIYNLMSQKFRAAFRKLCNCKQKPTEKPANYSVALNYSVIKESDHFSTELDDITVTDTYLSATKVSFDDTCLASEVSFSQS
Procedure, shortened: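 Cells (TRHR-HEK293) are plated and kept 18 h at 37 °C/5% CO2. A calcium-sensitive dye is added for 2 h, compound follows for 5 min at room temperature, and TRH is then given at 1 nM final.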

[15] = qHTS assay to identify small molecule antagonists of the estrogen receptor beta (ER-beta) signaling pathway - cell viability counter screen (AID 1259382);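 further: HEK293T cells carrying ER-beta-UAS-bla reporter stimulated with estradiol; series mostly up to about 92 µM; nearly all actives have a fitted effect of over 55% in size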
Procedure, shortened: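 Following a 6 hr plating period, HEK293T cells carrying a UAS-driven beta-lactamase reporter under ER-beta control received compounds and 1nM E2 (final). After 16 hr at 37C and 2 hr substrate loading, CellTiter-Glo luminescence indicated viability.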

[16] = biological target: Progesterone receptor (Homo sapiens) (UniProt P06401); test: qHTS assay to identify small molecule agonists of the progesterone receptor (PR) signaling pathway (AID 1346784; calls by dose curve; further: nearly all actives have a fitted effect of over 30% in size)
Progesterone receptor (Homo sapiens), sequence (P06401 whole entry, looked up): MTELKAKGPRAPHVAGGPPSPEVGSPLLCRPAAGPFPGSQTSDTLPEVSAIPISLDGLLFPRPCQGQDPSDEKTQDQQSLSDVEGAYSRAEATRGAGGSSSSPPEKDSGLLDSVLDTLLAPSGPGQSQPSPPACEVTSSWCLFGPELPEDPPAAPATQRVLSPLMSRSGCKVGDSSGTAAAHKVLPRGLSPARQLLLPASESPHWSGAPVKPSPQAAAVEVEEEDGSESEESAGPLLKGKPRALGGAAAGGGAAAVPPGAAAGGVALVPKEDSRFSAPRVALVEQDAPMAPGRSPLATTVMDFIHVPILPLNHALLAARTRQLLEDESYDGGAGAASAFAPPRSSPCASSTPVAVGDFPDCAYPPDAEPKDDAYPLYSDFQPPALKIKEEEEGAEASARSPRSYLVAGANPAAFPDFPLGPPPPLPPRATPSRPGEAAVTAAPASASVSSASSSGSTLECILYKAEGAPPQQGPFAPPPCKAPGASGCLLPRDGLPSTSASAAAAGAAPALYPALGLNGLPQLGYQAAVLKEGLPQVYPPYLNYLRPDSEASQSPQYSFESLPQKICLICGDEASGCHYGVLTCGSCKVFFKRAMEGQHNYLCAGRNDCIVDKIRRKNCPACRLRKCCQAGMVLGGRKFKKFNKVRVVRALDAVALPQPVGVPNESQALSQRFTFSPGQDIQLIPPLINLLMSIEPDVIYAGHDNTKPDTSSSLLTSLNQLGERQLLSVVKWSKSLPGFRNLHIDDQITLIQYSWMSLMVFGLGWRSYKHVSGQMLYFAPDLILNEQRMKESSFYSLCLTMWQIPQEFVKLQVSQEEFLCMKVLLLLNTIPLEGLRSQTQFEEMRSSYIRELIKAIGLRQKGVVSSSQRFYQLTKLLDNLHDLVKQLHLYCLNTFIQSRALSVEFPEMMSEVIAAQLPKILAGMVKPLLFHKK
Procedure, shortened: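 HEK 293T PR-UAS-bla reporter cells, 2% charcoal-stripped FBS; 6 hr settle at 37C/5% CO2, compound (DMSO) 16 hr, LiveBLAzer B/G FRET substrate 2 hr RT, fluorescence intensity read.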

[17] = biological target: Progesterone receptor (Homo sapiens) (UniProt P06401); test: qHTS assay to identify small molecule antagonists of the progesterone receptor (PR) signaling pathway (AID 1346795; active means well fitted inhibition curve with a large enough effect in the signal ratio in the repeat runs, not every such curve was filed as active; the % refers to the signal ratio; further: potency means the concentration at half of the fitted maximal effect)
Procedure, shortened: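 Beta-lactamase reporter, HEK293T PR-UAS-bla line; 2% charcoal-stripped FBS; 6 hr pre-incubation, 37C/5% CO2. Compound + R5020 1 nM final, 16 hr. LiveBLAzer B/G FRET substrate, 2 hr RT; fluorescence intensity read.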
On the % scale 0 is the no-effect control and ±100 the full control effect.

CC(C)C(=O)OCCc1ccccc1
inactive: outcome [1] | Potency [2] | Potency [3] | Potency [4] | outcome [5] | outcome [6] | outcome [7] | Potency [8] | Potency [9] | Potency [10] | outcome [11] | outcome [12] | outcome [13] | outcome [14]

N[C@@H](CCC(=O)N[C@@H](CS)C(=O)NCC(=O)O)C(=O)O
inactive: activity change [1] -0.793% [at 18.9 µM] | activity change, negative = inhibition [2] 20% [at 19 µM] | activity change, negative = cytotoxicity [3] -2.43% [at 19 µM] | activity change, negative = cytotoxicity [4] 8.98% [at 19 µM] | activity change, negative = cytotoxicity [15] 1.29% [at 19 µM] | cAMP activity change [6] 2.89% [at 18.9 µM] | activity change, negative = inhibition [7] 6.72% [at 19 µM] | activity change, negative = cytotoxicity [8] 5.49% [at 19 µM] | activation [16] -0.471% [at 19 µM] | activity change, negative = inhibition [17] 1.1% [at 18.9 µM] | activity change, negative = cytotoxicity [9] 2.33% [at 18.9 µM] | viability change, negative = cytotoxic [11] 18.5% [at 15.8 µM] | activity change, negative = cytotoxicity [12] 1.41% [at 15.8 µM] | activation [13] 1.79% [at 15.8 µM]

O=C(OCC1(COC(=O)c2cccnc2)CCCC(COC(=O)c2cccnc2)(COC(=O)c2cccnc2)C1O)c1cccnc1
inactive: outcome [1] | Potency [2] | Potency [3] | Potency [4] | outcome [15] | outcome [6] | outcome [7] | Potency [16] | Potency [17] | Potency [9] | Potency [10] | outcome [11] | outcome [12] | outcome [13]

CC(C)(C)c1n[nH]c(=S)n(N)c1=O
inactive: outcome [1] | Potency [2] | Potency [3] | Potency [4] | outcome [5] | outcome [7] | Potency [16] | Potency [17] | Potency [9] | Potency [10] | outcome [11] | outcome [12] | outcome [13] | outcome [14]

CN(CCOc1ccc(NS(C)(=O)=O)cc1)CCc1ccc(NS(C)(=O)=O)cc1
inactive: outcome [1] | Potency [2] | Potency [3] | Potency [4] | outcome [15] | outcome [5] | outcome [7] | Potency [8] | Potency [16] | Potency [17] | Potency [9] | Potency [10] | outcome [12] | outcome [13]

CCCCCCCCC(=O)Cl
inactive: outcome [1] | Potency [2] | Potency [3] | Potency [4] | outcome [15] | outcome [5] | Potency [8] | Potency [16] | Potency [17] | Potency [9] | Potency [10] | outcome [11] | outcome [12] | outcome [13] | outcome [14]

CC(=O)c1ccc2c(c1)Cc1ccccc1-2
active: Potency [17] 12.2 µM
inactive: outcome [1] | Potency [2] | Potency [3] | Potency [4] | outcome [15] | outcome [5] | Potency [8] | Potency [16] | Potency [9] | Potency [10] | outcome [11] | outcome [12] | outcome [13] | outcome [14]

CC1COc2ccccc2N1 (stereo not given)
inactive: outcome [1] | Potency [2] | Potency [3] | Potency [4] | outcome [15] | outcome [7] | Potency [8] | Potency [16] | Potency [17] | Potency [9] | outcome [11] | outcome [12] | outcome [13] | outcome [14]

CCC(C)(CCC(C)C)C(=O)O (stereo not given)
inactive: outcome [1] | Potency [2] | Potency [3] | Potency [4] | outcome [15] | Potency [8] | Potency [16] | Potency [17] | Potency [9] | Potency [10] | outcome [11] | outcome [12] | outcome [13]

COc1ccc(Br)c(C)c1
inactive: outcome [1] | Potency [2] | Potency [3] | Potency [4] | outcome [15] | outcome [7] | Potency [8] | Potency [16] | Potency [17] | Potency [9] | Potency [10] | outcome [11] | outcome [12] | outcome [13] | outcome [14]

ClCCCl
inactive: outcome [1] | Potency [2] | Potency [3] | Potency [4] | outcome [15] | outcome [5] | Potency [8] | Potency [16] | Potency [17] | Potency [9] | outcome [11] | outcome [12] | outcome [13] | outcome [14]

Nc1ccc([N+](=O)[O-])c(N)c1
active: Potency [3] 29.9 µM | Potency [8] 29.9 µM
inactive: outcome [1] | Potency [2] | Potency [4] | outcome [15] | outcome [5] | outcome [6] | outcome [7] | Potency [16] | Potency [9] | Potency [10] | outcome [11] | outcome [12] | outcome [14]

C[Si](C)=O
inactive: activity change [1] 0.132% [at 8.39 µM] | activity change, negative = inhibition [2] 4.44% [at 8.39 µM] | activity change, negative = cytotoxicity [3] -1.72% [at 8.39 µM] | activity change, negative = cytotoxicity [4] 5.93% [at 8.39 µM] | activity change, negative = cytotoxicity [15] 0.879% [at 8.39 µM] | cAMP activity change [6] -4.18% [at 8.39 µM] | activity change, negative = inhibition [7] -2.39% [at 8.39 µM] | activity change, negative = cytotoxicity [8] 2.9% [at 8.39 µM] | activation [16] 1.46% [at 8.39 µM] | activity change, negative = inhibition [17] 12.9% [at 8.39 µM] | activity change, negative = cytotoxicity [9] 4.63% [at 8.39 µM] | activity change, negative = cytotoxicity [10] 7.66% [at 8.39 µM] | viability change, negative = cytotoxic [11] 0.719% [at 6.97 µM] | activity change, negative = cytotoxicity [12] 3.98% [at 6.97 µM] | activation [13] -0.731% [at 6.97 µM]

CCOCCOC(=O)/C=C/c1ccc(OC)cc1
inactive: outcome [1] | Potency [2] | Potency [3] | Potency [4] | outcome [15] | outcome [5] | outcome [6] | Potency [8] | Potency [16] | Potency [17] | Potency [9] | outcome [11] | outcome [12] | outcome [13]
